Results on 13 molecules are retold here after PubChem BioAssay.

Assay [1] in a line: optical density shifts of acrAB sulA E. coli – strain DRC41, OD650, 48 h, E. coli filamentation inducer project, primary screen (AID 1152).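 Further: E. coli MC1000 strain DRC41 lacking acrAB efflux pump and sulA.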 As to conditions: higher = more signal, called active from +8 up or from −8 down.
Assay [2] in a line: probe aLefty1 binding on compound microarray – biochemical, small-molecule microarray, 635/667 nm fluorescence, primary screen (AID 1153).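 Further: score merges spot fluorescence with signal-to-noise ratio from the scanned slide images.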 The following applies: higher = more signal.
Assay [3] in a line: plasmodial surface anion channel blockers, osmotic lysis – cell-based, P. falciparum Indochina, OD700, 1 h, primary screen (AID 1154). The following applies: P. falciparum Indochina infected RBC osmotic lysis, higher = more signal, called active from +8 up or from −8 down.
Assay [4] can be described thus: plasmodial surface anion channel blockers, osmotic lysis – cell-based, P. falciparum Indochina, OD700, 2 h, primary screen (AID 1155).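 Further: lysis reports solute entry through the parasite surface anion channel PSAC.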 As to conditions: P. falciparum Indochina infected erythrocytes, higher = more signal, called active from +8 up or from −8 down.
A short description of assay [5]: changes in parasitized red cell lysis, either direction – P. falciparum Indochina, OD700, 3 h, PSAC antagonist project, primary screen (AID 1156). The following applies: P. falciparum-infected erythrocytes, osmotic lysis, higher = more signal, called active from +8 up or from −8 down.
A short description of assay [6]: plasmodial surface anion channel blockers, osmotic lysis – cell-based, P. falciparum Indochina, OD700, 18 h, primary screen (AID 1157). As to conditions: P. falciparum Indochina infected erythrocytes, osmotic lysis OD700, 18 h; higher = more signal, called active from +8 up or from −8 down.
The nature of assay [7]: S6 kinase pathway phospho-S6 level changes – cell-based, A549, cytoblot, luminescence, serum-stimulated, primary screen (AID 1158).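 Further: serum-stimulated A549 lung adenocarcinoma cells; signal is phosphorylated S6 detected by cytoblot immunostaining with HRP secondary.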 The following applies: 5 h, higher = more signal.
Assay [8] concerns the target NADPH oxidase 2 (Homo sapiens) (UniProt P04839). Nature of the assay: compounds shifting NOX2 Amplex Red fluorescence – cell-based, HEK293-NOX2, PMA-stimulated, NOX inhibitor project, primary screen (AID 1159). Further: test concentration not given here. The following applies: 45 min, higher = more signal, called active from +8 up or from −8 down.
Assay [9] concerns the target NADPH oxidase 4 (Homo sapiens) (UniProt Q9NPH5). Briefly: compounds shifting NOX4 Amplex Red fluorescence – cell-based, HEK293-NOX4, tetracycline-induced, NOX inhibitor project, primary screen (AID 1160). As to conditions: HEK293-NOX4, Amplex Red H2O2 fluorescence, 45 min; higher = more signal, called active from +8 up or from −8 down.
Assay [10] concerns the target NADPH oxidase 5 (Homo sapiens) (UniProt Q96PH1). Nature of the assay: compounds shifting NOX5 Amplex Red fluorescence – cell-based, HEK293-NOX5, NOX inhibitor project, primary screen (AID 1161). The following applies: HEK293-NOX5, ionomycin, 45 min, higher = more signal.

Calls of active or inactive are those of the source.

NADPH oxidase 2 (Homo sapiens), sequence (P04839 whole entry, looked up): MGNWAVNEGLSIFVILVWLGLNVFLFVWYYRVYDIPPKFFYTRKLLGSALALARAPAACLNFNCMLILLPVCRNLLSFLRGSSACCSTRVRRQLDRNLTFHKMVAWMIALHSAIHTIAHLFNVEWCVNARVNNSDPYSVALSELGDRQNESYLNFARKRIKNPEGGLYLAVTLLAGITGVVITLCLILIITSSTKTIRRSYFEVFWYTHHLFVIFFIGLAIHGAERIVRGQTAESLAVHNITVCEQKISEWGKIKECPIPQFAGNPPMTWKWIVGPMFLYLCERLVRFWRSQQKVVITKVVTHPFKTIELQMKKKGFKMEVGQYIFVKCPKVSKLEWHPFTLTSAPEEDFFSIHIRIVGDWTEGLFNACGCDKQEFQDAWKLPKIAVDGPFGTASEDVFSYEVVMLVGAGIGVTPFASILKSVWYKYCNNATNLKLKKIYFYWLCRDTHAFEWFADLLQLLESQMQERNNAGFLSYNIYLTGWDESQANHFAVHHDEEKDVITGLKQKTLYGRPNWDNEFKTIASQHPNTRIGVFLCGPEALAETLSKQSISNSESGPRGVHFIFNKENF
NADPH oxidase 5 (Homo sapiens), sequence (Q96PH1 whole entry, looked up): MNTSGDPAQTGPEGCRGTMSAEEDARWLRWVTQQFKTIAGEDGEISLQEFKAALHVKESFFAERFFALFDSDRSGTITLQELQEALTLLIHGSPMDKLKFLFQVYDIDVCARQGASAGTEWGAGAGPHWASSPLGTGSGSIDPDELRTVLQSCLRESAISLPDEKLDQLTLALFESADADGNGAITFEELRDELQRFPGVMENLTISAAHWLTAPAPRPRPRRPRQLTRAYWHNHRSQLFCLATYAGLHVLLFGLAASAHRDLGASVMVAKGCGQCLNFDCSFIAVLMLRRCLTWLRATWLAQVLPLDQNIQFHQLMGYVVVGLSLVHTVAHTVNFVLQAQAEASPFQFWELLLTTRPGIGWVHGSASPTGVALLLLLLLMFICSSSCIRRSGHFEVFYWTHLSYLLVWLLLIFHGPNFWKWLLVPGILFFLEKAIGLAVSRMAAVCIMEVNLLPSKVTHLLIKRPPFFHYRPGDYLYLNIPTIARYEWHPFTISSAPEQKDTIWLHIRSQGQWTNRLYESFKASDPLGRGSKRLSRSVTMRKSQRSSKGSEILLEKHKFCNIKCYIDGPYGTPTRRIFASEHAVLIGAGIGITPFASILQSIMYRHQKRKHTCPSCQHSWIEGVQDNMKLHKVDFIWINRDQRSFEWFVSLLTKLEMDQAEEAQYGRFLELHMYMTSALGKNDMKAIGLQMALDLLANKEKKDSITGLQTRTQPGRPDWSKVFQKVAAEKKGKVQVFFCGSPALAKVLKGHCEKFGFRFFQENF
NADPH oxidase 4 (Homo sapiens), sequence (Q9NPH5 whole entry, looked up): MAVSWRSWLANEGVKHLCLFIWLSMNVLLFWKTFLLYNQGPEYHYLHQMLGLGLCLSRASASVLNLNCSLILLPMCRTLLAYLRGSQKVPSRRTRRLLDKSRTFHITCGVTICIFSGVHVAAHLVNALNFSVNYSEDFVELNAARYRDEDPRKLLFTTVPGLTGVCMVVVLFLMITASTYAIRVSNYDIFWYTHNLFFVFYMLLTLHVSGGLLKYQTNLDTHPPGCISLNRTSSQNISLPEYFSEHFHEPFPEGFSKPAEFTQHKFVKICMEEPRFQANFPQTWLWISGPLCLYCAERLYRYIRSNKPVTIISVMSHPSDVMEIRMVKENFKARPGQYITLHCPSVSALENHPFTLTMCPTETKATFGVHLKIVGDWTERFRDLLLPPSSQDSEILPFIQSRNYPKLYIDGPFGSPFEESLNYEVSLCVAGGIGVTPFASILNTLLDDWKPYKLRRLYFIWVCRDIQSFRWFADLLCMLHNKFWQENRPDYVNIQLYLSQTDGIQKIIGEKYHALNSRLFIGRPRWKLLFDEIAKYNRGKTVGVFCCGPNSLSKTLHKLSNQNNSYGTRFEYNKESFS

Take `CCCCCN1CC=CC23O[C@@H]4C=CCOC(=O)[C@@H]4[C@H]2C(=O)N(CCO)[C@@H]3C1=O` (stereo not given in full): the z-score in [1] was -0.23 (inactive); in assay [3] it was 0.0674 (inactive); in assay [4] it was 0.31 (inactive); in assay [5], 0.266 (inactive); in assay [6], 0.161 (inactive); in [7], -0.53. In addition, the z-score was 1.52 (inactive) in assay [8], 0.713 (inactive) in assay [9] and 1.23 in [10]. This molecule yielded a composite z-score in [2] of -0.25.

In the case of `COCCOC(=O)N1C(=O)[C@@]2(c3cc(C#Cc4ccc(OC)cc4)ccc31)[C@H](C(=O)NC[C@H](O)c1ccccc1)[C@H]1C(=O)O[C@H](c3ccccc3)[C@H](c3ccccc3)N1[C@@H]2c1ccc(OCCO)cc1`, the z-score in [1] is 1.34 (inactive); in assay [3] it was 5.02 (inactive); in [4] it was 1.45 (inactive); in assay [5] it was -0.191 (inactive); in assay [6] it was 0.312 (inactive); in assay [7] it was 2. Also, the figures for the z-score in assay [8], in assay [9] and in assay [10] were -0.756 (inactive), -2.17 (inactive) and -2.61, respectively. The composite z-score in assay [2] worked out at 0.179.

For `O=C1c2ccccc2[C@](Cc2ccccc2I)(C(=O)NC2CC2)[C@H](c2ccc(CO)cc2)N1Cc1ccccc1C(F)(F)F`, the z-score in [1] is -1.14 (inactive); in [3], 8.14 (active); in assay [4], 0.789 (inactive); in [5], 4.29 (inactive); in assay [6], -0.165 (inactive); in assay [7], 2.18. The z-score in [8] is 0.459 (inactive); in [9], -1.34 (inactive); in assay [10], -2.92. The composite z-score in assay [2] was -0.0902.

Consider `COCCOC(=O)N1C(=O)[C@@]2(c3cc(C#CC4(O)CCCCCC4)ccc31)[C@H](c1ccc(OCCO)cc1)N1[C@H](c3ccccc3)[C@H](c3ccccc3)OC(=O)[C@H]1[C@@H]2C(=O)Nc1nc2ccccc2s1`, for which the z-score in [1] was -0.595 (inactive); in assay [3] it was 2.53 (inactive); in [4], 2.08 (inactive); in [5], 0.834 (inactive); in assay [6], 1.53 (inactive); in [7], -0.652. Besides, the z-score was 0.549 (inactive) in assay [8], 0.131 (inactive) in assay [9] and 1.94 in [10]. This molecule also showed a composite z-score in assay [2] of 0.718.

For the molecule `CC(C)CNC(=O)[C@@]1(c2ccc([N+](=O)[O-])cc2)CC(=O)N(C2CCCCC2)[C@@H]1c1ccc(CO)cc1`, the z-score in [1] is 0.706 (inactive); in assay [3], 0.879 (inactive); in assay [4], -0.189 (inactive); in assay [5], 0.0352 (inactive); in assay [6], -0.013 (inactive); in [7] it was 0.358. For the same molecule, the results for the z-score in assay [8], in [9] and in [10] were 0.382 (inactive), 0.581 (inactive) and 0.668, respectively. In [2], this molecule displayed a composite z-score of 0.164.

Regarding `CCOC(=O)C1=CC[C@@H](c2ccccc2)N(S(=O)(=O)c2ccc(C)cc2)[C@H]1C=Cc1ccccc1`, the z-score in assay [1] is -1.11 (inactive); in [3], 1.92 (inactive); in [4], 1.12 (inactive); in assay [5], -0.684 (inactive); in assay [6] it was 0.779 (inactive); in assay [7], -0.577. Also, the z-score in assay [8] was 0.549 (inactive); in assay [9] it was -0.395 (inactive); in assay [10] it was 0.884. This molecule also returned a composite z-score in assay [2] of 0.436.

For the molecule `CS(=O)(=O)CCOC(=O)C1=CC(CCCO)=CC(C2CC2)N(Cc2cccc(OC(F)(F)F)c2)C=C1C(=O)OCCS(C)(=O)=O` (stereo not given), the z-score was -1.07 (inactive) in assay [1]; 2.65 (inactive) in [3]; 0.404 (inactive) in assay [4]; -0.352 (inactive) in assay [5]; 0.675 (inactive) in [6]; -0.662 in assay [7]. The z-score is 0.944 (inactive) in [8], 0.19 (inactive) in assay [9] and -1.29 in assay [10]. This molecule also registered a composite z-score in assay [2] of 0.0392.

For `C=C(COC)C(=O)CC[C@@H](OC(=O)c1cccnc1)c1ccccc1OCCO`, the z-score in assay [1] is 0.0001 (inactive); in assay [3] it was 21.2 (active); in assay [4], 2.88 (inactive); in assay [5] it was 0.793 (inactive); in assay [6], 0.65 (inactive); in [7], -0.347. Moreover, the z-score in assay [8] is -2.12 (inactive); in assay [9], -0.369 (inactive); in assay [10], -1.4. Besides, the composite z-score in [2] is -0.106.

`COCCOC(=O)N1C(=O)[C@@]2(c3cc(C#CCC(C(=O)OC)C(=O)OC)ccc31)[C@H](c1ccc(OCCO)cc1)N1[C@H](c3ccccc3)[C@H](c3ccccc3)OC(=O)[C@H]1[C@@H]2C(=O)Nc1nc2ccccc2s1`: the z-score was 2.25 (inactive) in [1]; 4.99 (inactive) in [3]; 2.47 (inactive) in assay [4]; 0.924 (inactive) in assay [5]; 2.21 (inactive) in [6]; 0.0091 in assay [7]. In addition, the z-score in assay [8] is 0.892 (inactive); in assay [9], 0.647 (inactive); in assay [10], 0.93. Also, the composite z-score in [2] was 0.129.

As for `CO[C@H]1O[C@H](CO)[C@@H](OC(=O)c2ccc(Br)cc2)[C@@H]2OC(=O)[C@H](Cc3ccccc3)C/C=C/C[C@@H](Cc3ccccc3)C(=O)O[C@@H]12`, the z-score in [1] was 2.28 (inactive); in assay [3], 2.36 (inactive); in assay [4] it was -0.765 (inactive); in assay [5] it was -1.53 (inactive); in assay [6] it was -1.02 (inactive); in assay [7], 1.92. In addition, the z-score in assay [8] is -4.18 (inactive); in assay [9], -0.416 (inactive); in assay [10], -1.82. For the same molecule, in assay [2], the composite z-score was -0.715.

With `C=C(/C(=C/C[C@H](OC(=O)c1ccncc1)c1cccc(OCCO)c1)c1cnc2ccccc2c1)C(C)C`, the z-score is -0.599 (inactive) in [1]; 6.01 (inactive) in [3]; 2.44 (inactive) in [4]; -2.09 (inactive) in [5]; 0.626 (inactive) in [6]; -0.787 in assay [7]. Also, the z-score in assay [8] is -4.67 (inactive); in [9], -0.946 (inactive); in assay [10] it was -1.49. Also, the composite z-score in assay [2] was -0.0046.

As for `CN1C(=O)C2C=CC(C(O)c3ccc(I)cc3)N(Nc3ccccc3)C2C1=O` (stereo not given), the z-score in assay [1] is -1.97 (inactive); in [3], 1.9 (inactive); in [4], 1.27 (inactive); in assay [5], 1.04 (inactive); in [6], 1.12 (inactive); in [7] it was -0.919. For the same molecule, the z-score is -0.874 (inactive) in [8], -5.01 (inactive) in assay [9] and -4.14 in assay [10]. The molecule also displayed a composite z-score in assay [2] of 0.195.

As to `CCOC(=O)C1=CCN(S(=O)(=O)c2ccc(C)cc2)C1c1ccccc1` (stereo not given), the z-score in assay [1] is -1.44 (inactive); in assay [3], 3.1 (inactive); in assay [4] it was 0.8 (inactive); in assay [5] it was -0.451 (inactive); in assay [6], 0.806 (inactive); in [7] it was -0.489. Also, the z-score in [8] is 0.532 (inactive); in assay [9] it was -1.38 (inactive); in [10], -0.86. In addition, in assay [2], the composite z-score worked out at 0.121.
